# PubChem BioAssay
# The source made the active and inactive calls.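 Rule for the calls: active = GFP response above 150% of the DMSO level; inconclusive = fewer than 70 events counted for a yeast strain; inactive = the rest.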
# Experiment: modulators of CIT2-GFP expression in yeast, confirmation, S. cerevisiae, GFP fusion, cherry picks, mother/daughter gates (AID 2274)
# Settings: S. cerevisiae CIT2-GFP strain, flow cytometry, 3 h; at 10 µM; active compounds read high
row,SMILES,"GFP response, % of DMSO"
1,CCCC(=O)Nc1ccc(C(=O)/C=C/c2ccc(SC)cc2)cc1,95.2% (inactive)
2,Cc1cccc(CS(=O)(=O)c2ncc(Cl)c(C(=O)NCc3ccc4c(c3)OCO4)n2)c1,107% (inactive)
3,Cc1nnc(NC(=O)c2ccc(S(=O)(=O)N(C)Cc3ccccc3)cc2)o1,103% (inactive)
4,Clc1cnc(N/N=C/c2cccs2)c(Cl)c1,103% (inactive)
5,CC1CCCN(CCCNC(=O)C2CCN(S(=O)(=O)N3CCC4(CC3)OCCO4)CC2)C1 (centres undefined),105% (inactive)
6,Clc1ccc(OCCn2cnc3ccccc32)c(Cl)c1,82.6% (inactive)
7,O=C(O)c1ccn2c(C(=O)c3ccccc3)c(-c3ccccc3)cc2c1,96.9% (inactive)
8,CC(=O)Oc1ccc(N2C(=O)C3C4C=CC(CO)(O4)C3C2=O)cc1 (centres undefined),109% (inactive)
9,COc1ccc(/C=C/C(=O)c2ccc(Cl)cc2)c(OC)c1,99.7% (inactive)
10,O=C(CN1C(=O)c2cccc3cccc(c23)C1=O)N1CCCCCC1,100% (inactive)
11,COC(=O)c1ccc(CS(=O)(=O)c2ccc(F)cc2)o1,100% (inactive)
12,O=C(c1cccc(COCC(F)(F)C(F)F)c1)N1CCN(c2ccccc2)CC1,97.8% (inactive)
13,COc1ccccc1N=Cc1nc(-c2ccccc2)oc1OC(C)=O,90.1% (inactive)
14,CNC(=O)c1c(O)c2cccc3c2n(c1=O)CC3,93.5% (inactive)
15,O=[N+]([O-])c1cc(S(=O)(=O)C(F)(F)F)ccc1Sc1nc2ccccc2s1,107% (inactive)
16,CN(C)c1ccc(/C=C/c2cc[n+](C)cc2)cc1,149% (inactive)
17,O=c1oc(/C=C/c2ccc([N+](=O)[O-])s2)nc2ccccc12,183% (active)
18,Cc1ccc(Sc2ncnc3onc(C)c23)cc1,105% (inactive)
19,COc1ccc(C(=O)c2no[n+]([O-])c2C(=O)c2ccc(OC)cc2)cc1,82.6% (inactive)
20,CCN(CC)CCCN(Cc1cc2cc3c(cc2[nH]c1=O)OCO3)C(=S)Nc1ccccc1,126% (inactive)
21,COc1ccc(-c2cc(C(F)(F)F)nc(N3CCOCC3)n2)cc1OC,110% (inactive)
22,O=c1/c(=C/c2cccc3ccccc23)sc2ncnn12,112% (inactive)
23,Cc1ccccc1NC(=O)c1ccccc1O,100% (inactive)
24,COc1ccccc1-c1noc(-c2cc(OC)c(OC)c(OC)c2)n1,99.1% (inactive)
